Screening data deposited in PubChem BioAssay by National Center for Advancing Translational Sciences (NCATS).
Sampled rows, rich in hits. Any-hit rate of the full collection: about 11%.
HEK cytotox – HEK 293 cell cytotoxicity; HEK 293 viability, ATP luminescence (CellTiter-Glo), 48-72 h; Potency, µM (top dose mostly 115 µM), inactives show at the highest dose activity change, negative = cytotoxicity, most hits filed as inhibitors; 94,000 tested, 6.6% active; AID 1345083; also: nearly all actives have a fitted effect of over 60% in size
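HEK 293 cells at 250 cells/well were exposed to compounds by pintool transfer for 48 or 72 hr at 37 degree Celsius, 5% CO2. Viability was read as ATP-coupled luminescence with CellTiter-Glo after 10 min at room temperature.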
NIH3T3 tox – cytotoxic compounds in NIH 3T3 cells; Potency, µM (titrated, usually from 96.7 µM), for inactives: at the highest dose activity change, negative = cytotoxicity, most hits filed as inhibitors; NIH 3T3 viability, CellTiter-Glo ATP luminescence, 48-72 h; 94,000 tested, 4.3% active; also: nearly all actives have a fitted effect of over 55% in size
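ATP-dependent luminescence (CellTiter-Glo) served as the viability signal for NIH 3T3 cells treated with compound for 48 or 72 hr at 37 °C.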
NPR1 antag – human Npr1 receptor antagonism; HEK293 hNpr1 GloSensor cGMP, ANP-stimulated luminescence; AID 1347048; 76,000 tested, 1.6% active; Potency, µM (series often up to 46.3 µM), inactives show at the highest dose activity change, negative = inhibition, most hits filed as inhibitors; calls by dose curve; also: nearly all actives have a fitted effect of over 60% in size
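Compound pre-incubated 30 min at room temperature on GloSensor-loaded HEK293 cells stably carrying hNpr1 and the pGS-40F cGMP biosensor. Stimulation uses hNppA at 0.1 nM final; luminescence is taken at baseline and 20 min post-agonist.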
FLuc inh – Photinus pyralis luciferase inhibition | 76,000 tested, 2.5% active | purified P. pyralis luciferase, luminescence, biochemical | P08659 | Potency, µM (top dose mostly 115 µM), usual class: inhibitors; also: nearly all actives have a fitted effect of over 65% in size
Target sequence (P08659 whole entry, looked up): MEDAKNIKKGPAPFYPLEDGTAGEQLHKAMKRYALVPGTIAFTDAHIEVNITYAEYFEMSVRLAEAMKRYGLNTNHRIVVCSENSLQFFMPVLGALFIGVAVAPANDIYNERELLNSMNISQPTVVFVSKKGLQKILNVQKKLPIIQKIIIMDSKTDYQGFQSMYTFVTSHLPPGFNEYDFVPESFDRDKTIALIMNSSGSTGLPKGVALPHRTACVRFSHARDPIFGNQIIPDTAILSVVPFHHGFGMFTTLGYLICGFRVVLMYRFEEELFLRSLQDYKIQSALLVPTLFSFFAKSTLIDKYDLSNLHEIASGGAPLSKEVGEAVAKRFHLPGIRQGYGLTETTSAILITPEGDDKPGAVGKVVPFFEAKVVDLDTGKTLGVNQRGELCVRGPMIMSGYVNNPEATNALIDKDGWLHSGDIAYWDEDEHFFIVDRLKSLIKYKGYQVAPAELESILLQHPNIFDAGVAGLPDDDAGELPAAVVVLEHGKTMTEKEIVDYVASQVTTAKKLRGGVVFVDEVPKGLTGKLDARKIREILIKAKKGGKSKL
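FLuc 10nM, D-luciferin 10uM, ATP 10uM, Mg acetate 10mM, Tris acetate pH 7.5, Tween/BSA; cpd qHTS; enzyme added last; CCD luminescence.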
Numbers without * were called inactive; i = inactive; ? = inconclusive; nt = not tested or not shown; [ ] = another dose, or the depositor's remark. Unless noted, calls follow the shape of the dose curve; as a rule, active = well fitted curve in the direction sought with a large enough effect; inconclusive = small, poorly fitted or top-dose-only effect, or another doubt; inactive = no such curve, though single readings can be large; an effect the other way counts as inactive or inconclusive. % is scaled to controls: 0 for no effect and ±100 for the full control effect; potency is read from the fitted curve at half-maximal effect.

SMILES | HEK cytotox | NIH3T3 tox | NPR1 antag | FLuc inh
COc1ccc(CN2C(=O)COC[C@H]2C(=O)Nc2ccc(OC)c(C(F)(F)F)c2)cc1 | 45µM* | ? | ? | i
Cn1ncc2c(C(=O)NCC3CCCCCC3)cc(-c3ccccc3F)nc21 | 32µM* | ? | nt | nt
COC(=O)N1CCc2nc(C3CC3)nc(-c3ccc(O)cc3)c2CC1 | 1%[172 µM] | -27%[138 µM] | nt | nt
Cn1ccc(NC(=O)c2ccc3c(c2)NC(C)(COc2ccccc2)CO3)n1 (stereo not given) | 100µM* | ? | ? | ?
Cc1ccc(-c2cc(C(=O)N3CCC(c4nc(C5CCOCC5)no4)C3)c3ccccc3n2)cc1C (stereo not given) | 11µM* | ? | ? | 0.32µM*
O=[S+]([O-])(NC1CCCN(c2ccc3nnc(-c4ccccc4)n3n2)C1)c1ccccc1 (stereo not given) | 22µM* | ? | nt | nt
CN(C)CCN(C)C(=O)c1cc(-c2ccccc2F)cc2c1OCCN2Cc1cccnc1 | 79µM* | ? | -3% | i
O=C(NCC(F)(F)F)c1nc2sccn2c1-c1ccncc1 | 4%[172 µM] | -15%[138 µM] | nt | nt
O=C(C[C@@H]1CCNC[C@@H]1Cc1cc(-c2ccccc2)on1)NCc1ccc(F)cc1 | 40µM* | 40µM* | -10%[70.6 µM] | i
O=C(Nc1cccc2ccccc12)O[C@@H]1CO[C@H]2[C@@H]1OC[C@@H]2NCC1CCCCC1 | 45µM* | ? | -22%[70.6 µM] | i
COc1cc2c(cc1OC)C(C[C@H]1CN(S(=O)(=O)c3ccc(Cl)cc3)CC[C@H]1CC(=O)O)=NCC2 | -12% | -24% | -2% | i
Cc1cnc(CCNC(=O)Cc2ccccc2)n1CC1CC1 | -5% | i | -16% | i
COc1ccc(-c2cccc(C(=O)N3CCC(NC(=O)c4c(C)noc4C)CC3)c2)nn1 | -17% | -26% | nt | nt
CC1CCN(CC2CCCCCN2C(=O)c2ccnn2C)CC1 (stereo not given) | i | -10% | nt | nt
O=C(NC1CCCCCC1)C1CCc2nnc(CN[S+](=O)([O-])c3ccccc3Cl)n21 (stereo not given) | -6% | -24% | nt | nt
COc1cccc(NC(=O)N[C@H]2[C@H](O)[C@@H](Oc3ccccc3)[C@@H]3OC[C@H]2O3)c1 | -7%[172 µM] | -28%[174 µM] | 7%[70.6 µM] | i
Cc1cccc(NC(=O)C23CCC=C2N(C2CCCC2)C(=O)CC3)c1 (stereo not given) | ? | -18% | nt | nt
O=C(c1cn(CCC2CCCCN2Cc2cccnc2)nn1)N1CCOCC1 (stereo not given) | -4% | -14% | nt | nt
O=C(Cn1nc2c(cc1=O)CCCC2)N1CCc2c([nH]c3ccccc23)C1 | 3% | i | 1% | i
COc1ccccc1C(=O)N1CC(Oc2ccc(-c3noc(-c4ccncc4)n3)cc2)C1 | ? | 35µM* | nt | nt
COc1ccc(CN2C(=O)[C@H](OC)[C@@H]2C2=CCN(C(=O)c3ccnn3C)CC2)cc1 | -7% | -20% | nt | nt
CCCC(=O)N1CCC(N2C(=O)C3(CCCCC3)C2c2ccccc2)CC1 (stereo not given) | ? | ? | 4% | i
NCc1ccc(-c2ccc(F)cc2)cc1 | 100µM* | 89µM* | nt | nt
CC(C)CCN1CCC2(CC1)OC(=O)N(Cc1ccc(O)cc1)C2(C)c1ccccc1 (stereo not given) | ? | 89µM* | -17%[70.6 µM] | i
O=C(NCc1ccc(F)c(F)c1)C1CCc2nnc(C3CC3)n21 (stereo not given) | -6% | -12% | nt | nt
SMILES | HEK cytotox | NIH3T3 tox | NPR1 antag | FLuc inh
CC(C)(C)c1nnc2ccc(C(=O)NCc3ccccc3)cn12 | -18%[172 µM] | ? | nt | nt
O=C(NCCc1ccccc1)N1CCC(c2noc(COc3ccc(F)cc3)n2)C1 (stereo not given) | 45µM* | ? | nt | nt
Cc1nn(-c2ccccc2)c2c1C(C1CC1)N(C1CCN(C(=O)NC(C)C)C1)C2=O (stereo not given) | -3% | -20% | nt | nt
Fc1ccc2nc([C@H]3CCN(C4CCC4)C3)[nH]c2c1 | ? | ? | 40µM* | 5µM*
CNC(=O)[C@H]1C[C@H](Oc2ccccc2)CN1Cc1cn(C)c2ccc(OC)cc12 | 28µM* | 32µM* | -3% | i
O=C(NCc1cccc(F)c1)c1nc2c(o1)CCN(Cc1cccc(F)c1F)CC2 | 50µM* | 45µM* | ? | i
O=C(Nc1ccc(F)cc1)c1ccn2nccc2c1 | ? | -26%[138 µM] | -9%[70.6 µM] | 50µM*
O=C(C1CCCN1C(=O)Cc1ccc(F)cc1)N1CCC(N2Cc3ccccc3C2=O)CC1 (stereo not given) | -10% | -9% | nt | nt
O=C(NCCCN1CCCC1=O)c1ccc(-c2ccc(N3CCSCC3)nc2)cc1 | ? | ? | ? | 40µM*
CN(C)c1ccc(C(=O)N2CCN(C(=O)c3ccc(N(C)C)cc3)[C@H](C(=O)N[C@H](Cc3c[nH]c4ccccc34)C(N)=O)C2)cc1 | -10% | -22% | 0% | i
COCCN[C@H]1C[C@@H]2c3[nH]c4ccccc4c3C[C@@H](C(=O)OC)N2[C@H](c2ccccc2)C1 | 40µM* | 35µM* | -14%[70.6 µM] | i
C=CCn1cc2c3c(cccc31)[C@H](CC(C)C)N[C@H](C(=O)NCc1ccccc1)C2 | ? | ? | -17%[70.6 µM] | i
COC(=O)NC1CCN(c2nccc(Nc3ccccc3OC)n2)CC1 | 50µM* | ? | nt | nt
COc1ccc(-c2cc(-c3ccc(OC)nc3)cn3cncc23)cc1 | 89µM* | 40µM* | -12%[70.6 µM] | i
CC(C)c1nc2c(c(-c3ccc(O)cc3)n1)CN(Cc1ccc(OC(F)(F)F)cc1)CC2 | 22µM* | 22µM* | 0% | i
COc1ccc(NC(=O)Nc2ccc(C)n(CC(=O)Nc3ccc(C)c(C)c3)c2=O)cc1 | ? | -28% | -15% | 0.71µM*
CN(C)c1ccc(-c2nnnn2[C@H]2CO[C@H]3[C@@H]2OC[C@@H]3NS(=O)(=O)c2ccc3ccccc3c2)cc1 | i | -12% | 2% | i
Cn1cc(C(=O)N2CCOc3c(O)cc(-c4csc5ccccc45)cc3C2)cn1 | 25µM* | ? | -17% | i
O=C(NC1CCN(Cc2ccc(-c3ccsc3)cc2)C1)c1ccncc1 (stereo not given) | 40µM* | ? | nt | nt
O=C(c1cccc(O)c1)N1CCCC(CCc2cccc(C(F)(F)F)c2)C1 (stereo not given) | 40µM* | ? | 2% | i
COC(=O)c1ccc2nc(C[C@@H]3C[C@@H](C(C)C)[C@H](CNCc4ccc(OC)cc4O)C=C3C)[nH]c2c1 | 20µM* | 25µM* | -20% | i
Cc1ncsc1C(=O)N1CCCC(CCc2ccc(F)cc2F)C1 (stereo not given) | 89µM* | ? | -22% | i
COc1ccc(-c2cc(C[C@H]3CNCC[C@H]3CC(=O)N(C)Cc3ccccc3)no2)cc1 | 32µM* | 35µM* | -22%[70.6 µM] | i
C1CC(COCCc2noc(C3CNC3)n2)CCO1 | 7.9µM* | 13µM* | -26% | i
CCN1c2cc(C(=O)Nc3cccc(Cl)c3)ccc2C(=O)N2CCCCCC21 (stereo not given) | ? | 40µM* | -2% | i
CC(C)C(=O)N1CCCC1c1nc(CCOCC2CC2)no1 (stereo not given) | -12% | -11% | nt | nt
